# System: HepG2
# Experiment: GSK_TCMDC: Percent inhibition of human HepG2 cell line. Test compounds present at 10uM.
# Assay type: functional
row,SMILES,Inhibition [%]
1,S=C(NCCc1ccccc1)Nc1ccc2ncsc2c1,0
2,Cc1ccc(Nc2nc(-c3ccccn3)cs2)nc1,60
3,O=C(/C=C/c1ccc(Cl)c(Cl)c1)NCCCCCCN1CCCN(C(=O)Nc2cccc(Cl)c2)CC1,26
4,Cc1cccc(-n2nc(C)c3c2NC(=O)CC3C(=O)c2ccc(Cl)s2)c1 (stereo unspecified),13
5,CCOc1ccc(-c2nonc2NC(=O)c2ccc(OC)cc2)cc1OCC,0
6,C=C[C@]1(C)C[C@@H](OC(=O)NC(=O)C2CCN(C(=O)CSc3ccccc3)CC2)[C@]2(C)[C@H](C)CC[C@]3(CCC(=O)[C@H]32)[C@@H](C)[C@@H]1O,0
7,Cc1cccc2nc(-c3ccc(-c4cccc(CNCCN(C)C)c4)cc3)[nH]c12.O=C(O)C(F)(F)F,6
8,O=S(=O)(Nc1cccc(CCN2CCCCC2CCN2CCCC2)c1)c1ccc2ccccc2c1 (stereo unspecified),22
9,CC(Cc1ccc(OCCN2CCN(c3cccc(Cl)c3)CC2)cc1)NCC(O)c1cccc(C(F)(F)F)c1.Cl (stereo unspecified),100
10,NC(=O)c1ccc(-n2cnc3cc(F)ccc32)cc1OCc1ccccc1C(F)(F)F.NC(=O)c1ccc(-n2cnc3ccc(F)cc32)cc1OCc1ccccc1C(F)(F)F,55
11,Cc1cccc(-c2nn(-c3ccccc3)cc2C(=O)Nc2nnc(C)o2)c1,38
12,COc1ccc(CCNC(C)Cc2ccc(C(=O)Nc3ccc(CC(C)NCCc4cccc(Cl)c4)cc3)cc2)cc1 (stereo unspecified),99
13,COc1cc(NC(=O)Nc2ccnc3ccccc23)cc(OC)c1.Cl,11
14,CC(C)c1ccc(CN2CCC(NC(=O)c3ccc(-c4cccc(Cl)c4)s3)CC2)cc1.O=C(O)C(F)(F)F,50
15,COc1cc(C(=O)NCc2nn(CCN3CCC(N4CCCC4)CC3)cc2-c2ccc(Cl)c(Cl)c2)cc(OC)c1OC,16
16,Cc1cc(N[C@@H](Cc2ccccc2)C(=O)NCc2cccc(F)c2)nc(NCCOc2ccccc2)n1.O=C(O)C(F)(F)F,0
17,Cc1c(-c2ccccc2)ccc2[nH]cc(CC#N)c12,2
18,CCCN(CCC)C(=O)c1cc(C(=O)N[C@@H](Cc2ccccc2)[C@H](O)CNC(C)(C)c2cccc(OC)c2)cc(N2CCCCS2(=O)=O)c1,16
19,COc1cc2ncnc(Nc3ccc4nc(-c5ccccc5)[nH]c4c3)c2cc1OC.Cl,15
20,O=C(Nc1ccc(Cl)cc1)c1cc(Cl)cc2nc(C(F)(F)F)[nH]c12,87
21,CN(C)CCNCc1ccc(-c2ccc3c(Nc4ccc(Oc5ccccc5)cc4)ccnc3c2)o1,19
22,Cc1cccc(CC2CC(=O)N(c3ccc([N+](=O)[O-])cc3)C2=O)c1 (stereo unspecified),11
23,NCC1CCCN1Cc1cccc(-c2cccc(-c3nc4cc(F)ccc4[nH]3)c2)c1.O=C(O)C(F)(F)F (stereo unspecified),10
24,Br.CCOC(=O)c1cc(Cl)ccc1OCCCON1C(=N)N=C(N)NC1(C)C,69
25,CC(C)N1CCC(N(Cc2ccc(-c3ccc(C(F)(F)F)cc3)cc2)C(=O)Cn2c(CCc3cccc(F)c3F)nc(=O)c3cccnc32)CC1.O=C(O)C(O)C(O)C(=O)O,100
26,CN(C)CCN(C)Cc1ccc(-c2ccc3c(Nc4ccc(Cl)cc4F)ccnc3c2)o1,20

# From ChEMBL document CHEMBL1157539, “Thousands of chemical starting points for antimalarial lead identification” (Nature, 2010)
